{"source": "PubChem BioAssay AID1565", "about": "(Sanford-Burnham Center for Chemical Genomics, 2009)", "note": "Hit rate of the full screen: of about 290,000 compounds, about 3,200 (1.1%) were called active. Rule as the data show it: active = inhibition above about 60%; inactive = the rest. What follows is part of a selection rich in actives, with near analogues and random picks from the rest.", "data": [{"target": "Phosphoethanolamine/phosphocholine phosphatase (Homo sapiens) (UniProt Q8TCT1)", "sequence (Q8TCT1 whole entry, looked up)": "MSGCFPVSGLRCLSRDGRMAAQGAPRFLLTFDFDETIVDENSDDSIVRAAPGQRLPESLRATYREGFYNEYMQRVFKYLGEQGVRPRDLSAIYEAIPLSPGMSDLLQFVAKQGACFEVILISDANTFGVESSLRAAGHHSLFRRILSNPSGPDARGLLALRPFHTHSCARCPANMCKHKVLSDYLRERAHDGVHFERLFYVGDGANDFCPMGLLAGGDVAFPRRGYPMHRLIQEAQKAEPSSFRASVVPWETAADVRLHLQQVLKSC", "experiment": "PubChem AID 1565", "conditions": "recombinant PHOSPHO1, absorbance phosphatase assay; at 13.3 µM; hits give high values", "values": [{"smiles": "NS(=O)(=O)c1ccc(NC(=O)COC(=O)c2ccc(Cl)nc2)cc1", "inhibition": "8.4% (inactive)"}, {"smiles": "C=CCn1c(SCC(=O)Nc2nc3ccccc3s2)nnc1-c1ccccc1O", "inhibition": "-17.5% (inactive)"}, {"smiles": "CCCCNC(=O)c1cn(CC)c2cc(N3CCN(C(=O)c4ccco4)CC3)c(F)cc2c1=O", "inhibition": "12.7% (inactive)"}, {"smiles": "N#C/C=C/N1CCN(Cc2ccc3c(c2)OCO3)CC1", "inhibition": "15.6% (inactive)"}, {"smiles": "Cc1nc2ccc(S(=O)(=O)N(C)CC(=O)NC(C)c3ccccc3)cc2s1", "note": "(stereo unspecified)", "inhibition": "64% (active)"}, {"smiles": "OC(COc1ccc2ccccc2c1)CN1CCOCC1", "note": "(stereo unspecified)", "inhibition": "8% (inactive)"}, {"smiles": "Cc1ccc(Nc2nc(-c3sc(NC(=O)c4ccccc4)nc3C)cs2)cc1", "inhibition": "37.9% (inactive)"}, {"smiles": "Cc1cccc(-n2c(N)c(C(=O)N3CCN(C)CC3)sc2=S)c1", "inhibition": "83.6% (active)"}, {"smiles": "Cc1nn(C(C)C(=O)NCCC2=CCCCC2)c(=O)c2nn(-c3ccccc3)c(C)c12", "note": "(stereo unspecified)", "inhibition": "54.1% (inactive)"}, {"smiles": "Cc1ccc(-n2nc3c(=O)n(C(C)C(=O)NCc4ccc5c(c4)OCO5)nc(C)c3c2C)cc1", "note": "(stereo unspecified)", "inhibition": "18.3% (inactive)"}, {"smiles": "COc1ccc(-n2c(-c3ccc(OC)c(OC)c3)n[nH]c2=S)cc1", "inhibition": "-135% (inactive)"}, {"smiles": "CCn1cc(CCC(=O)NCc2ccc(F)cc2)c2ccccc21", "inhibition": "38.1% (inactive)"}, {"smiles": "CCCCSc1nc2ccccc2[nH]1", "inhibition": "11.7% (inactive)"}, {"smiles": "CCOC(=O)N1CCN(Cc2nc(Cc3cccc(C(F)(F)F)c3)no2)CC1", "inhibition": "34.6% (inactive)"}, {"smiles": "CCCCn1c(=S)[nH]c2cc(S(=O)(=O)N3CCCCC3)ccc21", "inhibition": "99.7% (active)"}, {"smiles": "CCC(C)c1ccccc1NC(=O)CN(C)CC(=O)Nc1ccccc1SC", "note": "(stereo unspecified)", "inhibition": "7% (inactive)"}, {"smiles": "Cc1ccccc1OCCC(=O)OCC(=O)NC(C)c1ccccc1", "note": "(stereo unspecified)", "inhibition": "64.7% (active)"}, {"smiles": "S=c1[nH]ccn1-c1ccc(Cl)cc1", "inhibition": "-13% (inactive)"}, {"smiles": "COc1ccc(Cl)cc1NC(=O)CN(C)C(=O)CCCc1c[nH]c2ccccc12", "inhibition": "9.8% (inactive)"}, {"smiles": "COc1ccc(C(=O)CSc2nnc(-c3ccco3)o2)cc1", "inhibition": "36.7% (inactive)"}, {"smiles": "CCc1cccc(C)c1NS(=O)(=O)c1cc(Br)cnc1N", "inhibition": "35.5% (inactive)"}, {"smiles": "O=C(COC(=O)/C=C/c1cccs1)NC1CCCCC1", "inhibition": "51% (inactive)"}, {"smiles": "O=C(NCc1ccccc1)c1onc(CSc2nc3ccccc3[nH]2)c1C(=O)NCc1ccccc1", "inhibition": "15.1% (inactive)"}, {"smiles": "COc1ccc(C(=O)N2CCCN(C)CC2)c(OC)c1", "inhibition": "-0.8% (inactive)"}, {"smiles": "CCN(CC)c1ccc(NC(=O)c2ccc(Cl)nc2)cc1", "inhibition": "74.3% (active)"}, {"smiles": "Cc1cc(C)nc(SCC(=O)c2ccc(Cl)cc2)n1", "inhibition": "27% (inactive)"}, {"smiles": "S=c1[nH]nc(-c2cccs2)n1/N=C/c1cccs1", "inhibition": "56.2% (inactive)"}, {"smiles": "CSCCC(NC(=O)c1cc([N+](=O)[O-])cc([N+](=O)[O-])c1)c1nc2ccccc2[nH]1", "note": "(stereo unspecified)", "inhibition": "-8.6% (inactive)"}, {"smiles": "Cc1ccc(OCc2n[nH]c(=S)n2-c2ccc(C)cc2)cc1", "inhibition": "-0.8% (inactive)"}, {"smiles": "CCCOC1CCCN(Cc2cn(C)nc2-c2ccccc2F)C1", "note": "(stereo unspecified)", "inhibition": "60.1% (active)"}, {"smiles": "CCOc1ccccc1N1CCN(C(=O)c2ccc3[nH]c(C)c(C)c3c2)CC1", "inhibition": "18.1% (inactive)"}, {"smiles": "O=C(O)c1ccccc1CSc1nc2ccccc2s1", "inhibition": "-3.9% (inactive)"}, {"smiles": "S=c1[nH]nc2c3c4c(sc3ncn12)CCCC4", "inhibition": "106% (active)"}, {"smiles": "Cc1cccc(-c2noc(-c3ccc(F)cc3)n2)c1", "inhibition": "-3.7% (inactive)"}, {"smiles": "S=c1[nH]nc(COc2ccccc2)n1-c1ccccc1", "inhibition": "-11.2% (inactive)"}, {"smiles": "CC(=O)c1cccc(NC(=O)CN2C(=O)c3cccnc3Oc3ccc(Cl)cc32)c1", "inhibition": "18.3% (inactive)"}, {"smiles": "CCn1c(SCC(=O)c2ccc(Cl)s2)nnc1-c1cccs1", "inhibition": "31.9% (inactive)"}, {"smiles": "Cc1ccc(NC(=O)C2CC2c2ccccc2)cc1", "note": "(stereo unspecified)", "inhibition": "39.5% (inactive)"}, {"smiles": "COc1ccc2[nH]c(C(=O)N3CCN(C)CC3)c(C)c2c1", "inhibition": "18.7% (inactive)"}, {"smiles": "Cc1ccc(CNC(=O)C2(C(F)(F)F)C/C(=C\\Cc3ccccc3)CCCO2)o1", "note": "(stereo unspecified)", "inhibition": "-1.7% (inactive)"}, {"smiles": "O=C(Nc1ccc2ccccc2c1)/C(=C/c1cccc(Br)c1)NC(=O)c1ccco1", "inhibition": "-2.2% (inactive)"}, {"smiles": "O=C(CSc1nnc(CNC(=O)c2ccc(F)cc2)o1)Nc1ccc2c(c1)OCO2", "inhibition": "-23.1% (inactive)"}, {"smiles": "Cc1cc(NC(=O)CSc2nnc(Nc3ccccc3F)s2)no1", "inhibition": "-3.4% (inactive)"}, {"smiles": "CCCc1nc(-c2cc3cc(C)ccc3[nH]c2=O)no1", "inhibition": "76.8% (active)"}, {"smiles": "Cc1cc(C)n2nc(C(=O)NC(C)(C)C)nc2n1", "inhibition": "27% (inactive)"}, {"smiles": "Cc1nn(C)cc1C(=O)NNC(=S)Nc1ccc(Cl)cc1", "inhibition": "97.7% (active)"}, {"smiles": "CCOc1ccc(/C=C2\\SC(=S)N(NC(=O)c3ccncc3)C2=O)cc1OC", "inhibition": "23.7% (inactive)"}, {"smiles": "Cc1ccc(OCc2cc(C(=O)N(C)CCn3ccnc3C)no2)cc1C", "inhibition": "25% (inactive)"}, {"smiles": "NC(=S)c1ccc(C(N)=S)o1", "inhibition": "95.9% (active)"}, {"smiles": "O=C(Nc1cccc(NC(=O)N2CCN(c3ccccc3)CC2)c1)N1CCN(c2ccccc2)CC1", "inhibition": "12.4% (inactive)"}, {"smiles": "COc1ccccc1OCCOc1ccc(/C=C2\\C(=N)N3N=C(C)SC3=NC2=O)cc1", "inhibition": "19.1% (inactive)"}, {"smiles": "CCN(CC(=O)NCc1cccs1)C(=O)c1cccc(S(=O)(=O)Nc2ccccc2OC)c1", "inhibition": "60.6% (active)"}, {"smiles": "O=S(=O)(Nc1ccc2[nH]ncc2c1)c1ccccc1Cl", "inhibition": "-129% (inactive)"}, {"smiles": "COCc1ccc(CN2CCC(Oc3ccc(C(=O)NCc4ccccn4)cc3)CC2)o1", "inhibition": "61% (active)"}, {"smiles": "Cn1c(SCC(=O)N2CCCC2)nnc1-c1cccs1", "inhibition": "67.9% (active)"}, {"smiles": "COC(=O)c1ccc(CNC(=O)C2CCC(=O)N(Cc3ccccn3)C2)cc1", "note": "(stereo unspecified)", "inhibition": "11.9% (inactive)"}, {"smiles": "COC(=O)c1sccc1NC(=O)CC1C(=O)NCCN1C(=O)Nc1ccc(F)cc1F", "note": "(stereo unspecified)", "inhibition": "31.6% (inactive)"}, {"smiles": "CCOC(=O)C1=NN(c2ccc(Cl)cc2)/C(=C/C2=NCCc3cc(OC)c(OC)cc32)S1", "inhibition": "63.1% (active)"}, {"smiles": "Oc1ccccc1CN1CCN(C(c2ccccc2)c2ccccc2)CC1", "inhibition": "34.3% (inactive)"}, {"smiles": "O=C(NC(c1ccccc1)c1ccccc1)N1CCN(CCO)CC1", "inhibition": "-22.1% (inactive)"}, {"smiles": "Cc1nc(NC(=O)c2cccc(Cl)c2)sc1-c1csc(Nc2cccc(Cl)c2)n1", "inhibition": "19.2% (inactive)"}]}]}
